SENP7 block: SENP7 protease inhibition | Q9BQF6 | recombinant SENP7, Z-RLRGG-aminoluciferin luminescence, 40 min | inhibition, % at 5 µM | 1.5% of 330,000 active;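 active = inhibition above about 50% at the single test dose, limit read from the data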;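 also: plate controls were DMSO with enzyme for no effect and no enzyme buffer wells for full effect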
PPC-1+TRAIL kill: compounds killing PPC-1 cancer cells with TRAIL present (potentiator screen, no TRAIL-free arm); PPC-1 cells + TRAIL, ATPLite viability luminescence; cell killing (% activity), % at 4 µM or 5 µM; 0.41% of 220,000 active; AID 1443;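 active = cell killing above 50% in the first pass at 4 µM, then a duplicate retest at 5 µM averaging 50% or more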;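 also: plate controls were cells with TRAIL plus DMSO for no effect and medium-only wells lacking cells for full effect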
SENP6 inh: SENP6 protease inhibition. Recombinant SENP6 catalytic domain, aminoluciferin luminescence. inhibition, % at 10 µM. 1.8% of 330,000 active. AID 2599;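 active = inhibition above about 50% at the single tested dose, limit read from the data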;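 also: plate controls were DMSO wells with enzyme for no effect and DMSO wells lacking enzyme for full effect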
C8 TRAIL sens: sensitizes caspase-8 expressing cells to TRAIL; NB7+C8 cells + TRAIL, ATPlite viability luminescence; inhibition (viability loss, TRAIL sensitization), % at 10 µM; 1% of 360,000 active;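 active = compounds causing at least 50% loss of cell viability in the single-dose screen, relative to plate controls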
SENP8 block-1: blocks the human protease SENP8; inhibition, % at 10 µM; AID 2540; 1.2% of 330,000 active; purified SENP8, Z-RLRGG-aminoluciferin cleavage, luminescence; in the data active = inhibition above about 50%
Target sequence (Q96LD8 whole entry, looked up): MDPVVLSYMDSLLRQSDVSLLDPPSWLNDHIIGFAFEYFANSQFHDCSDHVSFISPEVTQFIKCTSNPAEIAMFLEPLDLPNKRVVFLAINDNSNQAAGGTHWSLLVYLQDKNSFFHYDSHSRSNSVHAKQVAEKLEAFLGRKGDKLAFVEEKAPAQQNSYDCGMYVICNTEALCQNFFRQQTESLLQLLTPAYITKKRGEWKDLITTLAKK
SENP8 block-2: blocks human SENP8 cleavage of Nedd8 substrate. 0.64% of 360,000 active. recombinant SENP8, Nedd8 substrate fluorescence. Q96LD8. inhibition, % at 20 µM; in the data active = inhibition mostly above about 40%, no sharp cut-off; inactive = mostly below about 27%
SENP8 conf: human SENP8 inhibition, confirmed | inhibition, % at 12.5 µM | Recombinant SENP8, Z-RLRGG-aminoluciferin luminescence, 60 min | AID 488912 | shares compounds with SENP7 block | 40% of 6,200 active;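 active = mean inhibition across replicates above about 50%, limit read from the data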
SENP6 confirm: human SENP6 inhibition, confirmed. inhibition, % at 12.5 µM. AID 488915. shares compounds with SENP7 block. 58% of 6,200 active. recombinant SENP6, Z-RLRGG-aminoluciferin luminescence
SENP7 confirm: human SENP7 inhibition, confirmed; shares compounds with SENP7 block; recombinant SENP7, Z-RLRGG-aminoluciferin luminescence, 40 min; inhibition, % at 12.5 µM; 69% of 6,200 active; AID 488917
Casp3 select: selectivity test for SENP inhibitors: human caspase-3 inhibition; shares compounds with SENP7 block; purified caspase-3, Z-DEVD-aminoluciferin luminescence, 60 min; inhibition, % at 12.5 µM; 60% of 6,200 active;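 active = mean inhibition above about 50%, limit read from the data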;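 also: plate controls were enzyme with DMSO for no effect and wells without caspase-3 for full effect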
Target sequence (P42574 28-227 limits assumed): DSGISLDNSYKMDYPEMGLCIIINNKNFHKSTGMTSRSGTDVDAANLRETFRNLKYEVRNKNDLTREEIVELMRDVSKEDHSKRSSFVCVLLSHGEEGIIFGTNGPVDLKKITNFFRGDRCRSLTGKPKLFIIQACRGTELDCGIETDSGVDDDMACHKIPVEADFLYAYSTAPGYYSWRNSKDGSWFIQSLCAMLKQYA
Luc interf: luminescence interference (SENP counter-screen); shares compounds with SENP7 block; inhibition, % at 12.5 µM; 39% of 6,200 active; Pre-incubated SENP8/Z-RLRGG-aminoluciferin, luciferase luminescence interference;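 active = mean inhibition above about 50% when retested at one dose, limit read from the data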;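 also: plate controls were DMSO wells with completed reaction for no effect and substrate without enzyme for full effect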
Numbers without * were called inactive; i = inactive; / = no result given. Most compounds without a hit are left out; they make up all but 3% or so of the library.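 The calls were made as follows, unless noted: active = mean inhibition above about 50% in the one-dose retest (limit read from the data); inactive = the rest.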

SMILES	SENP7 block	PPC-1+TRAIL kill	SENP6 inh	C8 TRAIL sens	SENP8 block-1	SENP8 block-2	SENP8 conf	SENP6 confirm	SENP7 confirm	Casp3 select	Luc interf
COc1ccccc1NC(=O)c1ccc2nc(C)sc2c1	3	/	15	-7	-7	4	/	/	/	/	/
CC(=O)N(C(C)=O)n1c(/C=C/c2ccc([N+](=O)[O-])cc2)nc2ccccc2c1=O	3	8	-15	-7	-4	-56	/	/	/	/	/
Nc1ccccc1Sc1nc2ccccc2[nH]1	23	18	61*	1	57*	-6	61*	58*	84*	86*	72*
O=C(OCc1cc(=O)n2ccsc2n1)c1ccc(O)cc1O	39	/	64*	-3	47	-78	55*	49	79*	76*	61*
c1ccc(-c2ccccc2-c2nc(-c3ccncc3)no2)cc1	8	43	-11	-4	5	17	/	/	/	/	/
Cn1c(/C=C/c2ccccc2)nc2ccccc2c1=O	-6	/	-13	-8	-11	1	/	/	/	/	/
Cc1ccc(OCCn2c(NC(=O)c3ccco3)nc3ccccc32)cc1	6	2	-3	25	-8	-233	/	/	/	/	/
c1ccc(OCc2nc3ccccc3[nH]2)cc1	54*	24	61*	14	31	9	50	51*	85*	82*	68*
COc1ccc(/C=C(\NC(=O)c2ccc(C)cc2)C(=O)Nc2c(C)n(C)n(-c3ccccc3)c2=O)cc1	-4	12	-11	-4	-8	2	/	/	/	/	/
COc1ccc(NC(=O)Cc2coc3ccc4ccccc4c23)cc1S(=O)(=O)N1CCOCC1	-6	-9	-9	-16	-13	0	/	/	/	/	/
COc1ccc(NC(=O)CSc2nc(C)c3c(c2C#N)CCCC3)cc1	2	0	8	-16	-1	16	/	/	/	/	/
C[C@H](NC(=O)c1cc2cc(Cl)ccc2n1C)C(=O)N1CCC[C@H]1C(=O)O	10	/	-16	1	-11	13	/	/	/	/	/
CC1=CCC(COC(=O)Nc2ccccc2)CC1 (stereo not given)	89*	13	82*	29	80*	6	86*	90*	99*	75*	81*
COCCNC(=O)c1c(N)n(-c2ccccc2)c2nc3ccccc3nc12	0	-5	62*	-7	39	-258	10	16	8	2	3
Fc1ccccc1-c1nc(-c2ccc(Br)o2)no1	89*	/	84*	26	85*	12	-12	83*	97*	68*	23
Cc1cc(NC(=O)Nc2ccccc2F)ccc1Br	95*	-16	80*	31	88*	20	76*	92*	102*	86*	64*
O=C(O)c1ccc(N/N=C/c2ccnc3ccccc23)cc1	92*	2	91*	-8	82*	11	77*	90*	92*	69*	10
Cc1c(Cl)cccc1NC(=O)N1CCN(C(=O)c2ccco2)CC1	-9	/	-2	-19	-10	14	/	/	/	/	/
COC(=O)c1ccsc1NC(=O)CCc1ccccc1	87*	/	88*	15	87*	2	90*	91*	100*	91*	66*
O=C(CCCN1C(=O)/C(=C/c2ccc3c(c2)OCO3)SC1=S)Nc1ccc(C(=O)O)cc1	78*	/	93*	8	86*	29	-13	3	14	16	16
O=C(COC(=O)/C=C/c1cccc(F)c1)NC1CCCCC1	/	/	/	-9	/	13	/	/	/	/	/

Compound activity: PubChem, Sanford-Burnham Center for Chemical Genomics
